# Compounds with a hit are over-represented: about 4.5% of the library has one in this group of screens.
# GBA mod = Glucocerebrosidase | Potency, µM | 1.1% of 48,000 active | AID 360, 2006 | purified enzyme, resorufin glucoside fluorescence (screen aimed at inhibitors), 20 min | Lysosomal acid glucosylceramidase (Homo sapiens), P04062; in the data active = potency below about 15 µM; inconclusive = mostly about 16 µM to 33 µM;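 note: the screen sought inhibitors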
#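 Normal human glucocerebrosidase (0.2 nM final) was assayed with resorufin β-D-glucopyranoside (30 uM final) in 50mM citric acid/KH2PO4, 10mM sodium taurocholate, 0.01% tween-20, pH 5.9. Compounds were titrated; fluorescence (Ex 548, Em 600) read after 20 min at RT.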
# TSHR agonist = qHTS Assay for Agonists of the Thyroid Stimulating Hormone Receptor | HEK293-CNG-TSHR cells (CNG channel as cAMP sensor), membrane potential dye, cAMP | Potency, µM (doses to about 57.1 µM), for the others: at the top dose activation, most hits filed as activators | 0.48% of 73,000 active | AID 926, 2007; active = well fitted activation curve with a large enough effect in the main read-out, with a control signal flat, not every such curve was filed as active; inconclusive = small, poorly fitted or top-dose-only effect, or a change in a side signal; inactive = no such curve, though single readings can be large or run the other way; % of control where 0% means no effect;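 note: the control signal comes from parental cells without the receptor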
#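 HEK 293 cells stably expressing TSHR and a cAMP-gated CNG channel; parental CNG-only cells as counterscreen. Cells preloaded 60 min with membrane potential dye plus 100 uM RO 20-1724, then compound 30 min; fluorescence read at 590 nm.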
# HEK293 cAMP ctrl = qHTS Assay for Agonists of the Thyroid Stimulating Hormone Receptor: Activators of Intracellular cAMP Concentrations in Parental HEK 293. parental HEK293 CNG cAMP sensor, membrane potential fluorescence. Potency, µM (top dose mostly 57.1 µM), for inactives: top-dose activation, most hits filed as activators. 2.5% of 73,000 active; note: % of control where 0% means no effect; nearly all actives have a fitted effect of over 55% in size
#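 Parental HEK 293 cells stably expressing a modified CNG channel (no TSHR) report cAMP rise as membrane depolarization. Membrane potential dye with 100 uM RO 20-1724 was loaded for 60 min at room temperature, then compound added for 30 min; fluorescence read at 590 nm.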
# Caspase-1 inhib = qHTS Assay for Allosteric/Competitive Inhibitors of Caspase-1; P29466; Caspase-1 enzyme, Ac-WEHD-AFC fluorogenic rate; Potency, µM (highest dose often 57.5 µM), inactives show at the highest dose activity change, negative = inhibition, hits mostly inhibitors; 0.03% of 75,000 active;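 note: plate controls were vehicle for no effect and no substrate for full effect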
# ERK AVP inh = qHTS Assay for Inhibitors of the ERK Signaling Pathway using a Homogeneous Screening Assay | HEK293-V1b, vasopressin-stimulated pERK AlphaScreen | Potency, µM (titrated, usually from 57.5 µM), without a hit: top-dose activity, negative = inhibition, actives largely listed as inhibitors | 0.99% of 72,000 active | AID 995, 2007; note: % is set by controls: 0 for no effect and ±100 for the full control effect; nearly all actives have a fitted effect of over 55% in size
#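 Overnight-seeded V1b-HEK293 cells in 1% FBS got compound, then vasopressin (25 nM final, 5 min, 37C), then lysis buffer. AlphaScreen detection of phospho-ERK; activity normalized to basal and full-stimulation controls.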
# Caspase-7 inhib = qHTS Assay for Allosteric/Competitive Inhibitors of Caspase-7. 0.02% of 75,000 active. recombinant caspase-7, Ac-DEVD-AFC fluorescence rate. P55210. AID 889, 2007. Potency, µM (doses to about 57.5 µM), for inactives: top-dose activity change, negative = inhibition, hits mostly inhibitors; active = well fitted inhibition curve with a large enough effect in the main read-out, with a control signal flat, not every such curve was filed as active; inconclusive = small, poorly fitted or top-dose-only effect, or a change in a side signal; note: % of control where 0% means no effect
# The depositor's hits bear a star; u = inconclusive; x = not tested or not shown; ! = repeats disagree; [ ] = remark or other dose. Unless noted, calls come from the whole dose curve; as a rule, active = well fitted curve in the direction sought with a large enough effect; inconclusive = small, poorly fitted or top-dose-only effect, or another doubt; inactive = no such curve, though single readings can be large; an effect the other way counts as inactive or inconclusive. Potency is the fitted concentration of half-maximal effect.
SMILES,GBA mod,TSHR agonist,HEK293 cAMP ctrl,Caspase-1 inhib,ERK AVP inh,Caspase-7 inhib
CN[C@H]1[C@H]2[C@H]3CCN2C[C@@H]1O3,x,5%,0%,x,x,x
COc1cc2c(cc1O)C[C@@H]1c3c(cc(O)c(OC)c3-2)CCN1C,x,3%[11.4 µM],5%[11.4 µM],-4%[11.5 µM],-11%[11.5 µM],2%[11.5 µM]
COC(=O)[C@@H]1C[C@@H]1[C@@H](NP(=O)(c1ccccc1)c1ccccc1)c1ccccc1,x,u,10µM*,x,x,x
O=C(O)c1cc[c]([Hg][S]c2ncnc3nc[nH]c23)cc1,x,-9%[11.4 µM],22%[11.4 µM],-4%[11.5 µM],4%[11.5 µM],-4%[11.5 µM]
c1cnc(N2CCCC3(CCNCC3)C2)nc1,x,2%,9%,-2%,-12%,-1%
COc1ccc(C2=NCC(=O)N(CC(=O)NCc3ccco3)c3sc4c(c32)CCCC4)cc1,x,16µM*,19%,-4%,-8%,-6%
c1ccc(N2CC3(CCNCC3)C2)cc1,x,u,10µM*,-3%,11%,0%
CCCN(CCC)[C@@H]1CCc2c(OC)cccc2[C@@H]1C,x,u,32µM*,-1%,-16%,2%
CCC(=O)c1cn(Cc2ccccc2C#N)c2ccccc12,>77,u,20µM*,-1%,0%,3%
CCC(=O)O[C@H]1CC[C@H]2[C@@H]3CCC4=CC(=O)CC[C@]4(C)[C@H]3CC[C@]12C,x,u,16µM*,-15%[25.7 µM],-2%[25.7 µM],-5%[25.7 µM]
c1ccc(N2CC3(CCNCC3)C2)nc1,x,-3%,6%,-2%,9%,0%
O=S(=O)(NCCO)c1cc[c]([Sb](=[O])([OH])[OH])cc1,x,5%[11.4 µM],-7%[11.4 µM],0%[11.5 µM],1%[11.5 µM],-3%[11.5 µM]
C=CCCN1C[C@@H]2C[C@H](C1)c1cccc(=O)n1C2,x,-5%,3%,x,x,x
O=C(O)c1nn(Cc2ccc(Cl)cc2Cl)c2ccccc12,x,u,40µM*!,2%,46%,-2%
N#CC(C#N)=NNc1cccc(Cl)c1,x,u,0.63µM*,-5%,12%,-9%
CCC/C=C(\CCC)C(NP(=O)(c1ccccc1)c1ccccc1)c1ccccc1 (centres undefined),x,u,u,0%,u,-3%
O=C1NCN(c2ccccc2)C12CCN(C[C@H]1COc3ccccc3O1)CC2,x,u,u,1%,-8%,1%
COc1ccc(C[C@@H]2NC[C@H](O)[C@H]2OC(C)=O)cc1,x,0%,1%,x,x,x
O=CN1C[C@H]2C[C@@H](C1)c1cccc(=O)n1C2,x,-1%,-4%,x,x,x
C=CCOC(=O)COc1cc(C)cc2oc(=O)c3c(c12)CCC3,x,u,5µM*,-1%,14%,-3%
COC(=O)[C@@H]1C[C@H]1[C@@H](NP(=O)(c1ccccc1)c1ccccc1)c1ccccc1,x,u,13µM*,1%,-11%,-1%
Cc1noc(C)c1C(=O)N1CCC2(CCCN(CC(C)C)C2)CC1,x,u,16µM*,-2%,22%,-1%
O=C1C=C2C(=CCOC2O)O1 (centres undefined),x,x,x,-5%,32µM*,-1%
Cc1noc(C)c1C(=O)N1CCC2(CC1)OCCO2,>77,2%,2%,0%,-12%,1%
N#Cc1ccccc1Cn1cc(C(=O)C2CC2)c2ccccc21,>77,u,u,-1%,-7%,-2%
SMILES,GBA mod,TSHR agonist,HEK293 cAMP ctrl,Caspase-1 inhib,ERK AVP inh,Caspase-7 inhib
CSC([N-]/N=C/c1cccc(C)n1)=[S]=[Cu].CS[C@H]([S-])[N-]/N=C/c1cccc(C)n1,x,-7%[11.4 µM],-2%[11.4 µM],-2%[11.5 µM],u,-2%[11.5 µM]
OC[C@H]1CCCN2CCCC[C@@H]12,x,-1%,-2%,x,x,x
O=C(O)[C@@H]1C[C@H]1[C@@H](NP(=O)(c1ccccc1)c1ccccc1)c1ccccc1,x,3%,3%,2%,-1%,6%
Cc1cccc(N2CCc3c2nc2ccccc2c3N)c1,>77,-51%,-74%,-2%,25µM*!,1%
CC(C)n1cc2c3c(cccc31)[C@@H]1C[C@H](C(=O)O[C@@H](C)[C@H](C)O)CN(C)[C@H]1C2,x,8%,18%,4%,u,-4%
Cn1cc(CCC(=O)N2CCC3(CC2)OCCO3)c2ccccc21,>77,-5%,-1%,-1%,-1%,0%
CC(C)N[C@@H](C)Cc1ccc(I)cc1,x,7%,1%,-2%,20%,1%
CCCN1CCC[C@H](c2cccc(C#N)c2)C1,x,u,u,u,4%,-2%
C/C=C(\C)C(=O)O[C@@H]1C(C)=C2[C@H]([C@@H]1OC(=O)CCCCCCC)[C@@](C)(OC(C)=O)C[C@@H](OC(=O)CCC)[C@@]1(O)[C@H]2OC(=O)[C@]1(C)O,x,x,13%,2%,20%,1%
CC12CCC(=O)C=C1CCC1C2CCC2(C)C(O)CCC12 (centres undefined),x,13%,5%,-1%,-25%,-1%
c1cc(N2CCCC3(CCNCC3)C2)ccn1,x,u,2.5µM*,-2%,7%,1%
N#CC(C(=O)C12CC3CC(CC(C3)C1)C2)c1nc2ccccc2[nH]1 (centres undefined),>77,u,3.2µM*,-6%,u,-8%
CN(CC1COc2ccccc2O1)c1nc(-c2cccnc2)nc2ccccc12 (centres undefined),>77,u,25µM*,-5%,17%,-2%
N[C@H](CCl)C(=O)O,x,3%,12%,4%,-16%,1%
O=C1C=CC(=O)c2c1ccc1c2ccc2ccccc21,x,-18%[25.6 µM],1%[25.6 µM],-3%[25.7 µM],13µM*,-12%[25.7 µM]
CC[C@H]1CN2CC[C@@H]1C[C@@H]2[C@H](O)c1ccnc2ccccc12,x,1%,0%,x,x,x
COC(=O)[C@H]1C[C@@H]1[C@H](NP(=O)(c1ccccc1)c1ccccc1)c1ccccc1,x,u,0.5µM*,5%,9%,6%
CC(C)(C)c1cc(C=C(C#N)C#N)cc(C(C)(C)C)c1O,x,u,0.79µM*,1%,25%,0%
NC(N)=Nc1ccc2[nH]c3c(c2c1)C[C@]1(O)[C@@H]2Cc4ccc(O)c5c4[C@]1(CCN2CC1CC1)[C@H]3O5,x,u,0.016µM*,3%,u,-11%
O=C1C[C@H]2OCCC=C3CN4CC[C@@]56c7ccccc7N1[C@@H]5[C@H]2[C@H]3C[C@@H]46,x,2%,28%,x,x,x
CCCCOC(=O)c1ccccc1C(=O)OCc1ccccc1,x,u,16µM*,-4%,117%,-7%
